Source: PubChem BioAssay (several laboratories)
Only some compounds are listed: those with a hit (about 32% of all), similar ones and a draw of the others.
CYP2C9 inh – inhibitors of human CYP2C9 | hit rate 20% among 96,000 | CYP2C9 Supersomes, luciferin-H conversion, luminescence | inhibition, % at 5 µM;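 active = blocking of liver enzyme CYP2C9 beyond about 50% at 5 µM, limit read from the data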
Target sequence (P11712 whole entry, looked up): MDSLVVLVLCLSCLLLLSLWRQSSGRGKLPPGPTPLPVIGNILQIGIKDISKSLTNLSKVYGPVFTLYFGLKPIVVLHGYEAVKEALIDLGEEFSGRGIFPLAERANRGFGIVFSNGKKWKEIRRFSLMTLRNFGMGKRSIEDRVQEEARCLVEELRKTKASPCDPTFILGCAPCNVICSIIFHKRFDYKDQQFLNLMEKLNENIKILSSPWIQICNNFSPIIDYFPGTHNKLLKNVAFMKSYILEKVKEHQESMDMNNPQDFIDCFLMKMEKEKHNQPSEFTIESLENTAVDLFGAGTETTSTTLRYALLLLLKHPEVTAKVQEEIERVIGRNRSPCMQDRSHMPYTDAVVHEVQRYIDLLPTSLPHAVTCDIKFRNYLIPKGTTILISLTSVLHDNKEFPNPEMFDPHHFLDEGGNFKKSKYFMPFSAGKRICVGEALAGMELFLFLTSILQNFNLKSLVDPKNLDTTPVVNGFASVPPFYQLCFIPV
CYP2C19 activ – cytochrome P450 2C19 (human) activation; activation factor at 5 µM; recombinant CYP2C19, luciferin-H EGE luminescence; hits give high values; 0 = fully inhibited enzyme, 1 = untreated enzyme; 96,000 tested, under 10 active; AID 1025; P33261;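 active = activation factor of at least 2 at 5 µM in the primary screen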;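 note: 0 = wells with 2.5 mM tranylcypromine and 1 = vehicle-only wells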
CYP2C9 act – CYP2C9 (human) activation. recombinant CYP2C9, luciferin-H conversion, luminescence; hits give high values; factor 1 = untreated enzyme, 0 = blocked. activation factor at 5 µM. hit rate 1.4% among 96,000. AID 1024;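 active = activation factor of 2 or more for CYP2C9 at a 5 µM dose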;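 note: 0 = sulfaphenazole-blocked wells and 1 = vehicle-only wells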
PostGolgi yeast – growth inhibition of a yeast mutant, post-Golgi transport screen; post-Golgi transport phenotypic cell assay; inhibition, % at 10 µM; hit rate 0.9% among 98,000; AID 739;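 note: yeast cells grown in 1536-well plates; yeast grown about 18 h at 30C before absorbance read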
CYP2C19 inhib – human CYP2C19 inhibition; CYP2C19 Supersomes, luciferin-H EGE luminescence, 30 min; inhibition, % at 5 µM; hit rate 21% among 96,000;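 active = CYP2C19 inhibition above a set limit at 5 µM in the primary screen, cut at about 50% in these data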;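 note: plate controls were negative control wells for no effect and 2.5 mM tranylcypromine positive control for full effect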
PostGolgi ctrl – yeast control strain growth, post-Golgi counter-screen | efflux-deficient yeast background strain, growth absorbance A615, 16 h | inhibition, % at 10 µM | AID 738 | hit rate 5% among 98,000
* = called active by the depositor; . = no result given. Cut-off read from the data, not from the text of the source, unless noted: active = inhibition above about 30%; inactive = the rest.

SMILES | CYP2C9 inh | CYP2C19 activ | CYP2C9 act | PostGolgi yeast | CYP2C19 inhib | PostGolgi ctrl
NC(=O)c1ccc(N2CCCCC2)c(N2C(=O)C3CC=CCC3C2=O)c1 (stereo not given) | 31 | 0.5 | 0.7 | -3 | 50* | 0
CN(C(=O)CCN1C(=O)c2ccccc2C1=O)C1CCCCC1 | -38 | 0 | 1.4 | -3 | 98* | 20
CCNc1oc(COc2cccc(C)c2)nc1C#N | 51* | 0 | 0.5 | 9 | 98* | 9
CCOCCCNC(=O)Cn1cc2c(n1)CCCCC2 | 1 | 0.6 | 1 | 7 | 35 | 6
O=[N+]([O-])c1cccnc1N1CCC(c2cc(-c3cccc(C(F)(F)F)c3)n[nH]2)CC1 | 98* | 0.3 | 0 | -1 | 67* | 21
O=Cc1nc(-c2ccccc2Cl)n2ccccc12 | -120 | 0.7 | 2.2* | 5 | 35 | 1
COc1ccc(OC)c(-c2nnc(SCC(=O)N3CCCc4ccccc43)o2)c1 | 26 | 0 | 0.7 | 2 | 98* | 13
CCN1CCN(C(=O)Cn2ncc3c2-c2ccccc2OC3)CC1 | 40 | 0.8 | 0.6 | 5 | 21 | 29
O=C(Nc1nnc(-c2ccc3c(c2)OCCO3)o1)c1ccc(Cc2ccccc2)cc1 | 19 | 0.8 | 0.8 | -4 | 15 | 11
O=C(NCC(=O)N(Cc1ccco1)C(C(=O)NC1CCCC1)c1cccnc1)c1cccs1 (stereo not given) | 86* | 0.8 | 0.1 | -3 | 17 | 3
C=CCN(CC(=O)NCC1CCCO1)C(=O)CCC(=O)Nc1cc(C)on1 (stereo not given) | 8 | 1 | 0.9 | 7 | 3 | 4
COc1cc2cc(CN(Cc3nnnn3Cc3ccco3)C3CCCCC3)c(=O)[nH]c2cc1OC | 12 | 0.8 | 0.9 | 0 | 18 | 8
O=C(Cc1ccccc1)Nc1ccccc1CO | 0 | 0.8 | 1 | 3 | 20 | -5
COc1ccc(-n2c(SCC(=O)Nc3ccc4c(c3)OCO4)nc3c(c2=O)SCC3)cc1 | 58* | 0.6 | 0.4 | -4 | 41 | 13
N#CCSc1nc2ccccc2c(=O)n1CCC(=O)NC1CCCCC1 | -25 | 0 | 1.2 | -6 | 97* | 35*
O=S(=O)(Nc1nc2ccccc2s1)c1ccc(Br)s1 | 96* | 0.2 | 0 | -1 | 81* | 33*
Nc1cc(-c2ccc(Cl)cc2)nn1S(=O)(=O)c1ccc(Cl)cc1 | 25 | 0.8 | 0.8 | 0 | 18 | 9
C=CCN=c1sc(C(=O)OC)cc(=O)n1CC=C | 18 | 0.5 | 0.8 | -3 | 52* | 12
CCn1c(O)c(C=NCCN2CCOCC2)sc1=S | -2 | 0.8 | 1 | -1 | 21 | -4
CCOC(=O)c1nnn(-c2nonc2N)c1CN(C)C1CCCCC1 | 26 | 0.9 | 0.7 | -1 | 9 | -2
COc1cc(CNCCSc2nnnn2C)cc(Br)c1OCc1ccccc1F | 9 | 0.3 | 0.9 | 4 | 68* | 15
COc1ccc(N2CCCn3c2nc2c3c(=O)n(Cc3ccccc3F)c(=O)n2C)c(OC)c1 | 27 | 0.8 | 0.7 | 3 | 22 | 11
O=C(NC1CCCCC1)N1CCN(CCc2ccccc2)CC1 | 0 | 1 | 1 | 10 | 2 | 6
CCOC(=O)C1=C(N)OC2=C(C(=O)CC(C)(C)C2)C1c1ccccc1OCC#N (stereo not given) | 79* | 0.3 | 0.2 | 8 | 71* | 7
CCn1c(SCC(=O)n2c(C)c(C)c3ccccc32)nnc1-c1ccco1 | -81 | 0.1 | 1.8 | 7 | 87* | 4
SMILES | CYP2C9 inh | CYP2C19 activ | CYP2C9 act | PostGolgi yeast | CYP2C19 inhib | PostGolgi ctrl
CCn1c2ccccc2c2cc(C3C(C#N)=C(C)NC(C)=C3C#N)ccc21 | 95* | 0 | 0 | -2 | 100* | 3
C/C=C(\C)CN1CCN(c2ccc(C)cc2)CC1 | -1 | 0.1 | 1 | -1 | 86* | 8
O=[n+]1c2c(n([O-])c3c1CCCC3)CCCCC2 | 0 | 1 | 1 | -2 | 2 | 11
CCOC(=O)C(CC)(CC)/C(C)=N/NC(=O)CC#N | 20 | 0.3 | 0.8 | 5 | 72* | 2
CC(C)OCCCNC(=O)CN1CCN(Cc2ccccc2Cl)C1=O | 52* | 0.9 | 0.5 | -3 | 9 | 3
CN(C)S(=O)(=O)c1ccc(S(=O)(=O)N(CC(=O)Nc2ccccc2)Cc2ccco2)cc1 | 38 | 0.9 | 0.6 | -1 | 12 | -2
CCn1c(SCC(=O)Nc2ccccc2C(=O)OC)nnc1-c1ccc(N)cc1 | 16 | 0 | 0.8 | -4 | 98* | 5
CCOC(=O)c1c(C)[nH]c(C(=O)COC(=O)c2cn(CC)c3nc(C)ccc3c2=O)c1C | 22 | 0.7 | 0.8 | . | 31 | .
COc1ccc(-c2nc(CCNC(=O)c3ccco3)cs2)cc1OC | 54* | 0.7 | 0.5 | -10 | 33 | 21
COC(=O)CSC(C(=O)Nc1ccc(C)c(C)c1)c1ccccc1 (stereo not given) | 60* | 0.1 | 0.4 | 0 | 92* | 6
COc1ccc(-c2nn(CC(=O)N(C)C)c(=O)c3ccccc23)cc1 | 11 | 0.9 | 0.9 | -2 | 6 | 14
Nc1cccc(-c2nc3cc(S(=O)(=O)c4ccc5oc(-c6cccc(N)c6)nc5c4)ccc3o2)c1 | 37 | 0.8 | 0.6 | -11 | 23 | 0
COc1ccc(-c2nc3ccccc3n2Cc2ccc(C)cc2)cc1 | 23 | 1 | 0.8 | 31* | -2 | 43*
S=c1[nH]nc(COc2ccccc2)n1/N=C/c1ccc(Br)s1 | 12 | 0.6 | 0.9 | -2 | 45 | 31*
CCC/C(O)=C1\C(=O)CC(C)(C)CC1=Nc1ccc(OC)cc1OC | 95* | 0 | 0.1 | 5 | 97* | 16
Cc1cccc(-c2nnc(SCC#N)n2Cc2ccccc2)c1 | 51* | 0.2 | 0.5 | -3 | 77* | -2
Cc1c(C(=O)NCC2COc3ccccc3O2)oc2ccc(S(=O)(=O)N3CCOCC3)cc12 (stereo not given) | 56* | 0.8 | 0.4 | -11 | 18 | 2
CCc1nc2c(cnn2-c2ccc(F)cc2)c(=O)n1-c1ccc(N2CCC(C)CC2)cc1 | 12 | 0.5 | 0.9 | -3 | 50* | 7
O=C(/C=C/c1ccc(OCCCF)cc1)NCc1ccc(Cl)cc1 | 10 | 0.7 | 0.9 | 1 | 34 | 4
O=C(Cn1nc(-c2ccccc2)ccc1=O)NCc1ccc2c(c1)OCO2 | 33 | 0.8 | 0.7 | -6 | 23 | 5
COc1ccc(C)cc1-n1nnnc1SCc1cc(=O)n2cc(C)ccc2n1 | 13 | 0.4 | 0.9 | -9 | 61* | 22
COc1ccccc1CNC(=O)C(CC(C)C)NS(=O)(=O)c1ccc2c(c1)oc(=O)n2C (stereo not given) | 0 | 1 | 1 | 10 | -2 | -1
Cc1ccc(/C=C/C(=O)N2CC(C)CC(C)C2)o1 (stereo not given) | 26 | 0.7 | 0.7 | -12 | 28 | 17
O=C(NCc1ccco1)C1(c2ccccc2)CCCC1 | 35 | 0.4 | 0.6 | 13 | 57* | 5
CC1CCCCC12NC(=O)N(CC(=O)NC(=O)NCc1ccco1)C2=O (stereo not given) | 11 | 1.2 | 0.9 | 4 | -15 | 4
CS(=O)(=O)N(CC(=O)N1CCc2ccccc2C1)Cc1ccc(Cl)cc1 | 85* | 0.1 | 0.2 | -1 | 88* | 25
CN1CCN(C(=O)c2ccc(N(Cc3ccccc3Cl)S(C)(=O)=O)cc2)CC1 | 22 | 0.9 | 0.8 | -2 | 12 | 17
